Most compounds without a hit are left out; they make up all but 3% or so of the library.
JMJD2E inh: qHTS Assay for Inhibitors of Human Jumonji Domain Containing 2E (JMJD2E). Lysine-specific demethylase 4E (Homo sapiens), B2RXH2. JMJD2E catalytic domain, FDH-coupled NADH fluorescence (FDH is formaldehyde dehydrogenase). Potency, µM (highest dose often 57.1 µM), inactives show at the top dose activity change, negative = inhibition, actives largely listed as inhibitors. 230,000 compounds, 1.6% hits. AID 2147, 2009; active means well fitted inhibition curve with a large enough effect, not every such curve was filed as active; inconclusive means small, poorly fitted or top-dose-only effect, or another doubt; inactive means no such curve, though single readings can be large or run the other way;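 further: potency means the concentration at half of the fitted maximal effect; 0% = wells with enzyme and -100% = buffer wells without enzyme; nearly all actives have a fitted effect of over 50% in size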
Target sequence (B2RXH2 1-337 limits assumed): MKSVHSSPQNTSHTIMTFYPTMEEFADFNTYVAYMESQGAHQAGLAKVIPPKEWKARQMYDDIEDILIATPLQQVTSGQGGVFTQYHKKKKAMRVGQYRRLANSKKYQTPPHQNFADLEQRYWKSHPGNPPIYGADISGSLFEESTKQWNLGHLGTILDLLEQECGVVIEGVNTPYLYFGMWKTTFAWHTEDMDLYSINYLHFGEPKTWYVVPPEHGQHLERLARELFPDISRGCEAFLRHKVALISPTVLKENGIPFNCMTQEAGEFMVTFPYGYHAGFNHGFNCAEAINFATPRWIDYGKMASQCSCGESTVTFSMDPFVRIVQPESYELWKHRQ
Tau fibril ThT: qHTS for Inhibitors of Tau Fibril Formation, Thioflavin T Binding; Potency, µM (doses to about 57.4 µM), without a hit: at the top dose activity, negative = inhibition, most hits filed as inhibitors; recombinant tau K18 P301L, heparin-induced fibrillization, ThT fluorescence; Microtubule-associated protein tau (Homo sapiens), P10636; AID 1460, 2008; 270,000 compounds, 2.1% hits; further: potency means the concentration at half of the fitted maximal effect; nearly all actives have a fitted effect of over 55% in size
Target sequence (P10636 561-689 P618L limits assumed): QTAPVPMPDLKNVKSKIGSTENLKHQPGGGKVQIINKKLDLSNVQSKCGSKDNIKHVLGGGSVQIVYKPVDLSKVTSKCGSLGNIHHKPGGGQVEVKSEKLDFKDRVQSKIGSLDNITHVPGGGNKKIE
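K18 P301L tau (15 uM + 0.24 uM Alexa 594-tagged), heparin 20 uM, NaOAc pH 7, 6 h 37 C; ThT 30 uM, 1 h RT, ex 450/em 510 nm.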
FBPA coupling cs: qHTS Assay for Inhibitors of Fructose-1,6-bisphosphate Aldolase from Giardia Lamblia: Coupling assay counterscreen. 290,000 compounds, 0.67% hits. activity change, negative = inhibition, % at 58.2 µM, hits read low. coupling enzyme system counterscreen, AmpLite Red fluorescence; in the data active means activity change below about -30%
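Compounds tested against the coupling enzymes alone at 57.5 uM final; readout was AmpLite Red fluorescence (525/598 nm) after 20 min at RT.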
Tau FP inhib: qHTS for Inhibitors of Tau Fibril Formation, Fluorescence Polarization; Microtubule-associated protein tau (Homo sapiens), P10636; AID 1468, 2008; 280,000 compounds, 0.39% hits; Potency, µM (titrated, usually from 57.7 µM), inactives show at the top dose activity, negative = inhibition, actives largely listed as inhibitors; K18 P301L tau heparin fibrillization, Alexa594 FP, 6 h; further: potency means the concentration at half of the fitted maximal effect; nearly all actives have a fitted effect of over 55% in size
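Quantitative HTS format: compounds meet 15 uM recombinant K18 P301L tau and Alexa 594-tau tracer in 100 mM sodium acetate pH 7; 20 uM heparin triggers fibrillization at 37 C over 6 hr; FP gives the signal.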
Tau fluor counter: Counterscreen qHTS for Inhibitors of Tau Fibril Formation, Fluorescence Polarization; AID 1463, 2008; tau K18 P301L Alexa594 fluorescence, heparin fibrillization; Potency, µM (doses to about 57.7 µM), inactives show top-dose activity change, negative = decrease; 280,000 compounds, 0.93% hits; further: potency means the concentration at half of the fitted maximal effect; nearly all actives have a fitted effect of over 55% in size
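Human tau K18 P301L (15 uM unlabeled, 0.24 uM Alexa 594-labeled) in 100 mM sodium acetate pH 7 with 20 uM heparin, 6 hr at 37 C. ThT 30 uM added, 1 hr ambient; Alexa 594 FP and total fluorescence read at 555/632 nm.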
An asterisk follows results filed as active; ? = inconclusive; · = not tested or not shown; ! = not confirmed by another sample; [ ] = another dose, or the depositor's remark. Unless noted, the call rests on the fitted dose curve; in most records, active means well fitted curve in the direction sought with a large enough effect; inconclusive means small, poorly fitted or top-dose-only effect, or another doubt; inactive means no such curve, though single readings can be large; an effect the other way counts as inactive or inconclusive. Unless noted, on the % scale 0 is the no-effect control and ±100 the full control effect.

SMILES	JMJD2E inh	Tau fibril ThT	FBPA coupling cs	Tau FP inhib	Tau fluor counter
Cc1cc(O)cc(C)c1Cl	-5%	-8%	-4	3%	-21%
CC/C(=C(\c1ccccc1)c1ccc(OCCN(C)C)cc1)c1ccccc1	20µM*!	?	1	7%	8%
O=C(O)COc1ccc(/C=C/c2ccc3cccc([N+](=O)[O-])c3n2)cc1	-7%	7.9µM*	-1	10%	-16%
O=C(O)c1ccc(NC2=C(N3CCOCC3)C(=O)c3ccccc3C2=O)cc1	-30%	18µM*	-28	?	?
CCC(C)(C)NC(=O)c1cc(C(=O)OC)cc([N+](=O)[O-])c1	5%	-6%	-4	3%	-4%
O=C(/C=C/Nc1ccccc1O)c1ccco1	-20%	13µM*	1	-7%	-26%
CCN(CC)c1ccc(NC(=O)c2cccn2-c2nnc(N3CCCCC3)s2)c(C)c1	·	?	·	-3%	-29%
O=C(CNCCC1=CCCCC1)Nc1ccccc1N1CCCCC1	10%	-10%	-42*	-4%	-9%
CNc1sc(C(=O)c2cccs2)c(N)c1-c1nc2ccccc2s1	-1%	7.9µM*	-1	32µM*	11µM*[quencher]
CCN(CC)c1ccc(-n2cc3c(=O)n(C)c(=O)n(C)c3c2)cc1	?	5µM*	-2	6%	?
N#Cc1ccc(C(=O)Nc2ccc(N3CCN(C(=O)c4ccco4)CC3)cc2)c(F)c1	0%	1µM*	0	-1%	-17%
CSc1nnc(C)c(/C=C/NOCc2ccc(Cl)cc2)n1	?	?	4	4%	?
CC1(C)CC(=O)C2=C(C1)N(c1cccnc1)C(N)=C(C#N)C2c1cccs1 (stereo unspecified)	-3%	20µM*	-27	?	-20%
COc1ccc2nc(N=Nc3c(O)ccc4ccccc34)sc2c1	8%	2.8µM*	-2	-4%	?
COc1ccc(N2C(=O)CC(Sc3ncn[nH]3)C2=O)c(OC)c1 (stereo unspecified)	2.8µM*	?	-3	3%	5%
COc1ccc(C(=O)Nc2ccc(N3CCN(C(=O)c4ccccc4)CC3)cc2)cc1[N+](=O)[O-]	5%	16µM*	-2	10%	?
O=c1/c(=C\c2cc([N+](=O)[O-])cc([N+](=O)[O-])c2O)sc2nc3ccccc3n12	?	5µM*	-32*	?	?
O=C(c1ccccc1)N(Cc1ccc(F)cc1)C1CCS(=O)(=O)C1 (stereo unspecified)	10%	1%	6	1%	1%
Cc1cc(C)cc(NC(=O)c2ccc([N+](=O)[O-])o2)c1	2%	-19%	-5	10%	-14%
C=C1c2ccccc2O[C@H](C(=O)OCC)[C@@H]1C1CCCCC1 (tested in a mixture with another compound)	·	?	0	-6%[81.3 µM]	-8%[81.3 µM]
Nc1nc(=S)c2ncn(C3OC(CO)C(O)C3O)c2[nH]1 (stereo unspecified)	?	11µM*	0	?	?
CNC(=S)N/N=C/c1cc(Br)cc(Br)c1O	-2%	5%	10	0%	-1%
O=C(NCCSc1c[nH]c2ccccc12)c1ccc(Cl)cc1	·	?	·	-3%	20µM*[quencher]
CS(=O)(=O)Nc1ccc(Br)cc1C(=O)c1ccccc1	-5%	5%	6	3%	-3%
CCOC(=O)c1cc2c(ccn2C)n1CC(=O)N1CCN(c2cccc(C(F)(F)F)c2)CC1	?	-2%	-33*	-5%	-1%
SMILES	JMJD2E inh	Tau fibril ThT	FBPA coupling cs	Tau FP inhib	Tau fluor counter
c1ccc2c(c1)nc(N1CCOCC1)c1c3ccccc3[nH]c21	?	-5%	-45*	-13%	?
O=C1C(Cl)=C(N2CCCCCC2)C(=O)N1c1ccc(Cl)cc1	·	·	2	·	·
COc1cc(/C=C2\SC(=O)N(Cc3ccc(Cl)cc3)C2=O)cc([N+](=O)[O-])c1O	?	13µM*	8	-3%	-30%
COc1ccccc1/C=N/n1cnnc1	?	1%	1	4%	2%
CCOC(=O)c1ccc(NC(=O)c2ccccc2[N+](=O)[O-])cc1	1%	-7%	1	-5%	-9%
Cc1cc(/C=C2\NC(=S)N(C)C2=O)ccc1N1CCCC1	-8%	?	-2	?	-28%
O=C(N/N=C/c1c[nH]c2ccccc12)c1cc(-c2ccc3ccccc3c2)n[nH]1	5%	3%	1	6%	5%
Cc1nc(NC2CCCCC2)c2nc(-c3ccccc3)n(C(C)CN(C)C)c2n1 (stereo unspecified)	?	-10%	2	14%	-1%
CN(C(=O)CSc1nc2ccccc2n1CC(=O)NCc1ccc(F)cc1)c1ccc(F)cc1	·	-2%	·	0%	-12%
Cc1cc(C)n2[nH]c(=O)c(N=Nc3ccccc3)c2n1	?	?	1	4%	1%
COc1ccc(-c2nn(C)c3sc(C(=O)Nc4cccc(F)c4)cc23)cc1OC	·	-6%	·	13µM*	?
CCOC(=O)c1c(C)c(-c2ccccc2)n(CC(=O)NC2CCCCCC2)c1C	·	3%	·	9%	1%
CCOc1ccc(C2C(C#N)=C(C)NC3=C2C(=O)c2ccccc23)cc1 (stereo unspecified)	?	?	-8	?	20µM*[quencher]

Source: PubChem BioAssay
